Data reported in PubChem BioAssay.
Values without a mark were called inactive. How the calls were made is not given here.

System: Aerobactin synthetase IucA (Klebsiella pneumoniae hvKP1)
Assay: Biochemical IucA enzyme inhibition primary screen of the Spectrum library (AID 1346200);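 further: 100% = wells without compound and 0% = wells lacking enzyme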
Conditions: malachite green pyrophosphate, A620, at 8 µM, active compounds read low

| Structure (SMILES) | activity remaining [%] |
| --- | --- |
| NCc1ccc(S(N)(=O)=O)cc1 | 114 |
| CC(=O)Oc1ccc(C(c2ccc(OC(C)=O)cc2)c2ccccn2)cc1 | 82.7 |
| COc1ccc2c3c1O[C@H]1C[C@@H](O)C=C[C@@]31CCN(C)C2 | 103 |
| C=C[C@@](C)(O)CCC1C(=C)C[C@H](O)C2C(C)(C)CCCC12C (some centres not stated) | 123 |
| C=C[C@@H](C1=CC(=O)C(OC)=C(OC)C1=O)c1ccccc1 | 128 |
| COc1c(C)c2c(c(O)c1C/C=C(\C)CCC(=O)O)C(=O)OC2 | 98.9 |
| CCNC(=O)CC[C@H](N)C(=O)O | 119 |
